Measurements published in the supplement of paper PMC10849652.
Of roughly 7,900 targets only a part is listed; those with a hit were picked by preference. About 0.6% of all pairs of compound and target were hits. Unmarked numbers belong to inactive results.

Legend:
Assay in all cases: log2 fold change, soluble protein after heating vs DMSO (PISA); higher = thermal stabilisation; K562 cells, 10 uM, 30 min; active = over 0.2 and 3.5 SD of the protein, either way, in both replicates (recomputed)
[1] = compound: COC1=CC=C(C=C1)CN2C=CC3=C2C=C(C=C3)C(=O)NO
Outline: (§1)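 Soluble protein was defined as the supernatant after 21,000xg for 90 min. It came from K562 cells at 2×10^6 cells/mL given 10 μM compound for 30 min, heated in aliquots for 3 min across 48°C-58°C, pooled, and extracted in PBS with 0.5% NP-40 at 4°C, and was quantified by TMTpro 16plex LC-MS/MS with equalised channel sums. Thermal stability against control samples, from duplicates, is reported as log2 fold change.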

filanesib = compound: CON(C)C(=O)N1N=C(c2cc(F)ccc2F)S[C@@]1(CCCN)c1ccccc1 [filanesib]
Outline: as §1

zotarolimus = compound: CO[C@H]1C[C@@H]2CC[C@@H](C)[C@@](O)(O2)C(=O)C(=O)N2CCCC[C@H]2C(=O)O[C@H]([C@H](C)C[C@@H]2CC[C@H](n3cnnn3)[C@H](OC)C2)CC(=O)[C@H](C)/C=C(\C)[C@@H](O)[C@@H](OC)C(=O)[C@H](C)C[C@H](C)/C=C/C=C/C=C/1C [zotarolimus]
Outline: as §1

idasanutlin = compound: COc1cc(C(=O)O)ccc1NC(=O)[C@@H]1N[C@@H](CC(C)(C)C)[C@](C#N)(c2ccc(Cl)cc2F)[C@H]1c1cccc(Cl)c1F [idasanutlin]
Outline: as §1

[2] = compound: COc1cc2nc(-c3cc(F)ccc3O)nc(N[C@@H]3CNC[C@H]3C(C)(C)O)c2cc1OC
Outline: as §1

gefitinib = compound: COc1cc2ncnc(Nc3ccc(F)c(Cl)c3)c2cc1OCCCN1CCOCC1 [gefitinib]
Outline: as §1

lapatinib = compound: CS(=O)(=O)CCNCc1ccc(-c2ccc3ncnc(Nc4ccc(OCc5cccc(F)c5)c(Cl)c4)c3c2)o1 [lapatinib]
Outline: as §1

pictilisib = compound: CS(=O)(=O)N1CCN(Cc2cc3nc(-c4cccc5[nH]ncc45)nc(N4CCOCC4)c3s2)CC1 [pictilisib]
Outline: as §1

[3] = compound: CS(=O)(=O)c1ccc(-c2cnc(N)c(C(=O)Nc3ccccc3)n2)cc1
Outline: as §1

crizotinib = compound: C[C@@H](Oc1cc(-c2cnn(C3CCNCC3)c2)cnc1N)c1c(Cl)ccc(F)c1Cl [crizotinib]
Outline: as §1

[4] = compound: C[C@H](C1=CC=C(C=C1)C(=O)NC2=C3C=CNC3=NC=C2)N
Outline: as §1

duvelisib = compound: C[C@H](Nc1ncnc2nc[nH]c12)c1cc2cccc(Cl)c2c(=O)n1-c1ccccc1 [duvelisib]
Outline: as §1

gandotinib = compound: Cc1cc(Nc2cc(CN3CCOCC3)c3nc(C)c(Cc4ccc(Cl)cc4F)n3n2)n[nH]1 [gandotinib]
Outline: as §1

tozasertib = compound: Cc1cc(Nc2cc(N3CCN(C)CC3)nc(Sc3ccc(NC(=O)C4CC4)cc3)n2)n[nH]1 [tozasertib]
Outline: as §1

[5] = compound: Cc1cc(SCc2sc(-c3ccc(C(F)(F)F)cc3)nc2C)ccc1OCC(=O)O
Outline: as §1

doramapimod = compound: Cc1ccc(-n2nc(C(C)(C)C)cc2NC(=O)Nc2ccc(OCCN3CCOCC3)c3ccccc23)cc1 [doramapimod]
Outline: as §1

ispinesib = compound: Cc1ccc(C(=O)N(CCCN)[C@@H](c2nc3cc(Cl)ccc3c(=O)n2Cc2ccccc2)C(C)C)cc1 [ispinesib]
Outline: as §1

alisertib = compound: COc1cc(Nc2ncc3c(n2)-c2ccc(Cl)cc2C(c2c(F)cccc2OC)=NC3)ccc1C(=O)O [alisertib]
Outline: as §1

[6] = compound: COc1cccc2cc(-c3nc([C@H]4CC[C@H](C(=O)O)CC4)n4ncnc(N)c34)[nH]c12
Outline: as §1

[7] = compound: C[C@@H]1COCCN1C2=NC(=NC(=C2)C3(CC3)S(=O)(=O)C)C4=C5C=CNC5=CC=C4
Outline: as §1

Chain of UniProt Q9UER7 (Q9UER7 whole entry, looked up): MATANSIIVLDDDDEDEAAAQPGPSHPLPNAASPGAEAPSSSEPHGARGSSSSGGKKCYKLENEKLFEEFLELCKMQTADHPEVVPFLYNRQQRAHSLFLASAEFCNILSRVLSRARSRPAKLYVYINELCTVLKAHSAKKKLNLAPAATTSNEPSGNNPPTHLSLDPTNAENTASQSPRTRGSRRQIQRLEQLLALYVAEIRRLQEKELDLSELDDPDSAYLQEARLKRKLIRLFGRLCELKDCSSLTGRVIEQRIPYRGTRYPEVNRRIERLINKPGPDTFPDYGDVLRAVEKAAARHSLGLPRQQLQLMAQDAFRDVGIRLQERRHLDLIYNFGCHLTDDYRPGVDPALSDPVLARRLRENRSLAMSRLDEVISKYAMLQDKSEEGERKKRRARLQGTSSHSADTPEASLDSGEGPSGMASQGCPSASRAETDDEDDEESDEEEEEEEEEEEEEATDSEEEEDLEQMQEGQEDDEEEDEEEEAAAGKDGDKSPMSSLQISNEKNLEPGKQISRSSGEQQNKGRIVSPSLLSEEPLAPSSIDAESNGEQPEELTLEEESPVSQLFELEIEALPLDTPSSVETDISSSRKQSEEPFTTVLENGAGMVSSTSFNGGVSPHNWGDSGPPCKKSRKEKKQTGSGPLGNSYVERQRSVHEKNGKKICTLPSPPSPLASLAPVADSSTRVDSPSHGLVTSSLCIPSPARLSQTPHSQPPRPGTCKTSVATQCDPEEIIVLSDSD
Chain of UniProt P80370 (P80370 whole entry, looked up): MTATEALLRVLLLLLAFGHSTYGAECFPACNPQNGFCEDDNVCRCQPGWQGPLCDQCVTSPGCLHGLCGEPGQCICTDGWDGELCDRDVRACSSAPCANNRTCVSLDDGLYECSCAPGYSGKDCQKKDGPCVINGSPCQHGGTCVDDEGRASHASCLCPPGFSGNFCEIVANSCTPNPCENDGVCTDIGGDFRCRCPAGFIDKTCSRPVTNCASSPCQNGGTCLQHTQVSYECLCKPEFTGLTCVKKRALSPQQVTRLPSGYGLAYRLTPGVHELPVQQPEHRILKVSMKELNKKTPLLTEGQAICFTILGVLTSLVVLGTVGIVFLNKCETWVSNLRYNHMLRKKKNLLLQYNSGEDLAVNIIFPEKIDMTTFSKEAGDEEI
Chain of UniProt Q96FC9 (Q96FC9 whole entry, looked up): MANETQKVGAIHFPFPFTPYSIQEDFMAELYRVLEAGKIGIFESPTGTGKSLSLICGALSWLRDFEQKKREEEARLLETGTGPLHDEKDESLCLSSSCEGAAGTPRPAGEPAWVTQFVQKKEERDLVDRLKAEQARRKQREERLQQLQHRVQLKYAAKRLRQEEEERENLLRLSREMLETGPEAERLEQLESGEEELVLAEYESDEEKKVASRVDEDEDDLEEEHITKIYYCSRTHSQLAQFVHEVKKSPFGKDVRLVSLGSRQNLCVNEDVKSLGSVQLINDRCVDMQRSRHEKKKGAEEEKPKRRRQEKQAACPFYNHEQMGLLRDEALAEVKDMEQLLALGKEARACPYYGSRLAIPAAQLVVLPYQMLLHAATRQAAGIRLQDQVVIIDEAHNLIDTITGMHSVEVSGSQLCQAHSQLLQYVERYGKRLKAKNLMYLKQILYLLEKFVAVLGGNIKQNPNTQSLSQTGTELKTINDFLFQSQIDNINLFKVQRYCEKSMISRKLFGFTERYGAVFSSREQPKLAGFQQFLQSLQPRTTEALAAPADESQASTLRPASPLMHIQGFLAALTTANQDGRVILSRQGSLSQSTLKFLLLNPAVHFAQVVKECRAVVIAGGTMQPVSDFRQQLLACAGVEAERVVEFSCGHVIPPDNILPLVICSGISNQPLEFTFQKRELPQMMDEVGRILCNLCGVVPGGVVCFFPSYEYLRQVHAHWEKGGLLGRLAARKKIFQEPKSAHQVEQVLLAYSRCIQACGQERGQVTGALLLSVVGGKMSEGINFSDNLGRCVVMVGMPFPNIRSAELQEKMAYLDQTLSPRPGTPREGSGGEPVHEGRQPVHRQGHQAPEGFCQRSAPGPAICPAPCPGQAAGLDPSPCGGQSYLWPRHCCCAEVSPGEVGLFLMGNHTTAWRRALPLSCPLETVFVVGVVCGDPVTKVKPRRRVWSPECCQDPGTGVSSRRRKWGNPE
Chain of UniProt Q6P1L5 (Q6P1L5 whole entry, looked up): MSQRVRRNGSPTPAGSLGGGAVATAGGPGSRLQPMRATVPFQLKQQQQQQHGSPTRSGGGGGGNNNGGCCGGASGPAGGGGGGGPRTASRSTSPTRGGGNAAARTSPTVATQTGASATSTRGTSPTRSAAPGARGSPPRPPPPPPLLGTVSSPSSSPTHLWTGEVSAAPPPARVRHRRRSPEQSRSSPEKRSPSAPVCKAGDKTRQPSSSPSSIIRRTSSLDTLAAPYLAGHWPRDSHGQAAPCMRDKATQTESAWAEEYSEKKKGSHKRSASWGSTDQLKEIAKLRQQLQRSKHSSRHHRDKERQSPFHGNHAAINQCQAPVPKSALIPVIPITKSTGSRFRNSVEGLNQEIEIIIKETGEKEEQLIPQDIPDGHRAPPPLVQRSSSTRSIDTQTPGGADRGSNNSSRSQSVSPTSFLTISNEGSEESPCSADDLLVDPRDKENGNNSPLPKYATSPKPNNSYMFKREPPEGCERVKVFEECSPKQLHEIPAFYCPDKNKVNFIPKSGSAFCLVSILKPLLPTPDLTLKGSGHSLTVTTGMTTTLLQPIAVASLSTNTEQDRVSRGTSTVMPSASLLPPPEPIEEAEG
Chain of UniProt P29692 (P29692 whole entry, looked up): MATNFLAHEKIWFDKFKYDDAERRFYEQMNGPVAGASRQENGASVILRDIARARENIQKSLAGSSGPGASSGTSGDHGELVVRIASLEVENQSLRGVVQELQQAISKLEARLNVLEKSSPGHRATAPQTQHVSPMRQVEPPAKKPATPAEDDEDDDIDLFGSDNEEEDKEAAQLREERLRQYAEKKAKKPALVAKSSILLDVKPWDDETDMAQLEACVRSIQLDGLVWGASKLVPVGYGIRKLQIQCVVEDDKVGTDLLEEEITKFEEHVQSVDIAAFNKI
Chain of UniProt Q07973 (Q07973 whole entry, looked up): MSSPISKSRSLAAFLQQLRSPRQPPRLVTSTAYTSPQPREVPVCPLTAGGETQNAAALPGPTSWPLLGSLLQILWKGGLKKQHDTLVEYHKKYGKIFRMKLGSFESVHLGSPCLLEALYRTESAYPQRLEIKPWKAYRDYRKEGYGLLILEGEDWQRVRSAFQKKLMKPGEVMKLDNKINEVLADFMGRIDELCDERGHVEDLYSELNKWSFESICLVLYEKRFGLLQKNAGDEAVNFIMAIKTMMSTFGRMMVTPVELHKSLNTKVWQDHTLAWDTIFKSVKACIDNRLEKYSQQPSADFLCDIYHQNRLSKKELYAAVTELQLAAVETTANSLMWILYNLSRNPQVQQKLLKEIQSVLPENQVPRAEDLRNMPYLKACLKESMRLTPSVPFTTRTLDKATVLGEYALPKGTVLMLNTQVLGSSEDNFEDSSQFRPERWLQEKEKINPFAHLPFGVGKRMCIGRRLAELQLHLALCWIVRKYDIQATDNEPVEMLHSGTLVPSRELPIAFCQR
Chain of UniProt Q16531 (Q16531 whole entry, looked up): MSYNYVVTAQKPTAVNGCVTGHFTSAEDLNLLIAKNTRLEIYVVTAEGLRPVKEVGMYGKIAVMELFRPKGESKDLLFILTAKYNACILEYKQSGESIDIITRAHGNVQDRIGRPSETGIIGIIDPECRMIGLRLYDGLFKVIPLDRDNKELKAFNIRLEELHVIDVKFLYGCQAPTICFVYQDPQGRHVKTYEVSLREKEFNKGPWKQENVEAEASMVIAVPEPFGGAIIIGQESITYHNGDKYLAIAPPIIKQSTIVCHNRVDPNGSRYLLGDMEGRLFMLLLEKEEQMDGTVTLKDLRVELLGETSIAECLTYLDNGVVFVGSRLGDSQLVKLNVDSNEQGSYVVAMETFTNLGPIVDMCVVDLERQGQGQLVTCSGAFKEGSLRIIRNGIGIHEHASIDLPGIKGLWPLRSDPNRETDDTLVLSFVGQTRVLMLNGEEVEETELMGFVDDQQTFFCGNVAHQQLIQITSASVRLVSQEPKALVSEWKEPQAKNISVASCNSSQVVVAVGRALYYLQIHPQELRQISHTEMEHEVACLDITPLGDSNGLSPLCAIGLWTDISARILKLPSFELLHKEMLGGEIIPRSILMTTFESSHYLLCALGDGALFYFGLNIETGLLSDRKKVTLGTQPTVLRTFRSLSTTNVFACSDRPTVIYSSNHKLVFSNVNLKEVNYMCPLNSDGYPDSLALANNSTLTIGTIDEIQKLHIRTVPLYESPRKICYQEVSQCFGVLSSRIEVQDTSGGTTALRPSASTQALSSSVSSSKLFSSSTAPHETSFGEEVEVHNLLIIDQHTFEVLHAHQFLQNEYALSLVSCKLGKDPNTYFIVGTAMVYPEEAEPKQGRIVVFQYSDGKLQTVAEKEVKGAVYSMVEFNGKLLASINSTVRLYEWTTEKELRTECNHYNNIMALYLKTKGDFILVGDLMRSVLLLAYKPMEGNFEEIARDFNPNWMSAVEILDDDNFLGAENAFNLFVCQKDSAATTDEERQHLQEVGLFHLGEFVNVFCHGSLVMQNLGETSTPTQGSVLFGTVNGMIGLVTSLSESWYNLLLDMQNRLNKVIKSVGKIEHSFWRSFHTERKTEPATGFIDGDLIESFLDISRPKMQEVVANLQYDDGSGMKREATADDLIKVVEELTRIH
Chain of UniProt O15121 (O15121 whole entry, looked up): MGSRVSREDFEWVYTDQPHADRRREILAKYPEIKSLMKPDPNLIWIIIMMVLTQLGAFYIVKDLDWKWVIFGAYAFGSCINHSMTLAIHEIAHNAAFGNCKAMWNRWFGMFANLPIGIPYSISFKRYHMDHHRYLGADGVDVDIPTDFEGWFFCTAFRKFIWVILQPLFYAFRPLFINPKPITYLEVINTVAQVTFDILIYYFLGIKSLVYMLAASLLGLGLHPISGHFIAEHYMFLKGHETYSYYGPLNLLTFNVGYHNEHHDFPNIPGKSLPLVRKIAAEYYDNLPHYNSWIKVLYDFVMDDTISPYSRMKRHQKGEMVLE

Target | log2 fold change [1] | log2 fold change (filanesib) | log2 fold change (zotarolimus) | log2 fold change (idasanutlin) | log2 fold change [2] | log2 fold change (gefitinib) | log2 fold change (lapatinib) | log2 fold change (pictilisib) | log2 fold change [3] | log2 fold change (crizotinib) | log2 fold change [4] | log2 fold change (duvelisib) | log2 fold change (gandotinib) | log2 fold change (tozasertib) | log2 fold change [5] | log2 fold change (doramapimod) | log2 fold change (ispinesib) | log2 fold change (alisertib) | log2 fold change [6] | log2 fold change [7]
DAXX (UniProt Q9UER7) | 0.248 | 0.008 | 0.055 | -0.067 | 0.283 | -0.125 | -0.05 | 0.247 | 0.154 | 0.098 | 0.106 | -0.001 | 0.313 | -0.167 | 0.006 | 0 | -0.062 |  |  | 
DAB2 (UniProt P98082) | -0.009 | 0.079 | 0 | -0.055 | 0.155 | 0.024 | -0.005 | 0.071 | -0.04 | -0.099 | -0.052 | -0.021 | -0.021 | -0.023 | 0.069 | 0.022 | -0.091 | -0.081 | 0.011 | 0.049
DCP2 (UniProt Q8IU60) | -0.085 | 0.121 | -0.037 | 0.167 | 0.075 |  | -0.042 |  | -0.211 | 0.779 (active) | 0.009 | -0.049 |  | 0.219 | 0.095 | 0.147 | -0.045 |  |  | 0.119
EHBP1 (UniProt Q8NDI1) |  |  | -0.02 | 0.031 |  |  |  | 0.057 |  |  | 0.158 |  | 0.015 | 0.043 |  |  |  | 0.025 | 0.086 | 
DOP1A (UniProt Q5JWR5) |  |  |  |  |  |  |  |  |  |  |  |  |  |  |  |  |  | -0.013 | 0.02 | 0.007
DLK1 (UniProt P80370) | -0.021 |  | -0.095 |  |  |  |  |  |  | -0.108 | -0.133 | -0.173 |  |  | -0.058 | 0.002 |  |  |  | -0.151
DENND1A isoform 6 (UniProt Q8TEH3) | 0.154 |  |  |  | -0.18 |  | 0.06 |  |  | -0.231 |  |  |  | -0.093 |  | 0.374 |  |  |  | 
DEGS1 (UniProt O15121) |  | -0.048 | 0.027 | 0.039 | -0.013 | -0.002 | -0.034 | 0 | 0.064 |  | -0.047 | -0.017 | 0.138 | -0.07 | -0.078 |  |  | 0.028 | -0.018 | 0.062
FADS1 (UniProt F5GYH4) | -0.373 |  |  |  |  |  |  |  |  | -0.079 |  |  |  | -0.262 |  | 0.106 |  |  |  | 
EEF1D isoform 3 (UniProt P29692) |  |  |  |  |  |  |  |  |  |  |  |  |  | 0.212 |  |  |  | -0.067 | -0.105 | 
EGR1 (UniProt P18146) |  | 0.463 | 0.125 | 0.164 | -0.24 | -0.183 | 0.067 | -0.362 | 0.063 |  | -0.518 |  | -0.536 | -0.131 |  |  | 0.36 | -0.54 | 0.079 | 0.259
DDX11 (UniProt Q96FC9) | -0.069 | 0.144 |  | -0.05 | 0.047 | -0.009 | -0.045 |  | 0.02 | -0.01 |  | 0.05 |  | -0.068 | 0.015 | 0.224 | 0.012 | 0.088 | 0.437 (active) | -0.144
DDB1 isoform 2 (UniProt Q16531) |  | 0.077 |  |  |  |  |  | 0.094 | 0.009 |  |  |  | -0.228 |  |  |  |  |  |  | 0.118
ELMO1 (UniProt Q92556) | -0.108 | 0.072 |  |  |  | 0.017 |  |  | 0.06 | -0.019 |  | 0.163 |  |  | -0.043 | 0.033 | -0.299 | 0.212 | 0.08 | 0
DHPS (UniProt M0R1T2) |  | -0.057 |  |  |  |  |  |  | -0.152 |  |  |  |  |  |  |  |  |  |  | 
DERPC (UniProt P0CG12) | -0.016 |  |  |  |  | 0.099 |  | -0.107 |  | 0.029 |  | 0.191 | 0.006 |  | -0.113 | -0.099 | 0.07 | 0.021 | 0.086 | 
CYP24A1 (UniProt Q07973) | 0.1 |  |  | 0.039 | 0.091 | -0.044 | 0.067 | -0.059 |  | -0.043 |  | -0.079 | 0.535 | -0.05 | -0.13 | 0.283 | -0.244 | -0.095 | -0.306 | 
FAM117B (UniProt Q6P1L5) | 0.053 |  | 0.007 | -0.062 |  |  |  | 0.208 |  | 0.563 | -0.021 | -0.381 | -0.164 | -0.175 | 0.257 | 0.21 | -0.057 |  |  | 0.007
ENTPD7 (UniProt Q9NQZ7) | -0.031 | -0.268 |  |  | 0.06 | -0.026 | 0.099 |  | 0.256 | 0.084 |  | -0.178 |  | 0.185 | 0.014 | 0.025 |  | -0.054 | 0.03 | -0.037
